These results are taken from PubChem BioAssay (NCATS).

Experiment [1] is described as follows: NCATS anti-infectives library activity on HEK293 viability as a counter-qHTS vs the C. elegans viability qHTS (AID 1745854). Note: % is set by controls: 0 for no effect and ±100 for the full control effect. The essentials: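 HEK293 cells, 1500 per well, exposed 24 hr at 37C in 5% CO2 to compounds in a 1:5 titration, up to 41.7 uM final. Viability read as CellTiter-Glo luminescence after 10 min at room temperature.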
Experiment [2] concerns the target Glutathione peroxidase 1 (Homo sapiens) (UniProt P07203). As to the kind of experiment: Primary qHTS Assay for Inhibitors of Recombinant Selenoprotein Glutathione Peroxidase 1 (GPX1) (AID 1845191). Note: nearly all actives have a fitted effect of over 65% in size. The essentials: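 10 nM GPX1 + cpd, 30 min RT; start w/ 1 mM GSH, 0.5 mM cumene hydroperoxide, 0.5 mM NADPH, 100 nM GR, 0.01% BSA; buffer 50 mM Tris-HCl pH 7.5, 2 mM EDTA, 150 mM NaCl; Fl 340/450, 0 & 15 min.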
(In general: In qHTS, concentration-response curves come from the screen itself.)

Experiment [3] addresses Phospholipid hydroperoxide glutathione peroxidase GPX4 (Homo sapiens) (UniProt P36969). As to the kind of experiment: Primary qHTS Assay for Inhibitors of Recombinant Selenoprotein Glutathione Peroxidase 4 (GPX4) (AID 1845192). For activity change, negative = inhibition: % is set by controls: 0 for no effect and ±100 for the full control effect. Note: nearly all actives have a fitted effect of over 65% in size. Note: potency is the fitted concentration of half-maximal effect. The essentials: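 NADPH consumption, followed by fluorescence at 340/450 nm between 0 and 15 min, reports GPX4 activity via coupled glutathione reductase (100 nM). Enzyme 200 nM was pre-exposed to compound 30 min; 0.5 mM cumene hydroperoxide and 1 mM GSH served as substrates.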

The target of experiment [4] is Luciferin 4-monooxygenase (Photinus pyralis) (UniProt P08659). The experiment can be described thus: Primary firefly luciferase (FLuc) qHTS assay for identification of artifact compounds. (AID 1845220).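 For activity change, negative = inhibition: plate controls were DMSO vehicle for no effect and no enzyme for full effect.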 Note: nearly all actives have a fitted effect of over 60% in size. The essentials: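 Cell-free, 1536-well qHTS. Buffer pH 7.6 with 0.01% Tween-20 and 0.05% BSA; 10 uM D-luciferin, 10 uM ATP; 10 nM P. pyralis luciferase; luminescence after 5 min.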

Experiment [5] in a line: Primary fluorescence-based thiol-reactive (MSTI) qHTS assay for identification of artifact compounds. (AID 1845221).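 Note: thiol-reactive compounds lower the probe fluorescence signal; nearly all actives have a fitted effect of over 65% in size.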 In a few lines: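 Thiol-reactive compounds detected by quenching of 4 uM MSTI fluorescence (525/598 nm) after 1 h room-temperature dark incubation in PBS pH 7.4, 2% DMSO. qHTS titration; percent inhibition Hill-fitted against Acetyl-MSTI/MSTI controls.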
Experiment [6] relates to Nanoluciferase (engineered Oplophorus gracilirostris luciferase). The experiment can be described thus: Primary Nanoluciferase (NLuc) qHTS assay for identification of artifact compounds. (AID 1845222).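 Note: 0% = DMSO and -100% = no enzyme.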 In a few lines:
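Compounds are pinned into diluted (1:55) conditioned medium of NLuc-expressing S16 cells and held 15 min at room temperature protected from light. Nano-Glo substrate follows, and luminescence is read 5 min later.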

Experiment [7] can be described thus: Primary redox qHTS assay for identification of artifact compounds. (AID 1845223).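 Note: 0% = DMSO and 100% = reference compound.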 In a few lines:
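Amplex Red (25 uM) and HRP (250 mU/mL) in HBSS, with compounds for 15 min, then 250 uM DTT for 30 min, room temperature, dark. Fluorescence 525/598 nm read; normalized to DMSO and 10 uM DA3003; Hill fit.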

A short description of experiment [8]: Primary qHTS for inhibitors of nuclear receptor binding SET domain protein 2 (NSD2) in an RCH-ACV wild type WT cells (2C) (AID 1645877). Note: nearly all actives have a fitted effect of over 70% in size. Note: potency is the fitted concentration of half-maximal effect.
The nature of experiment [9]: NCATS anti-infectives library activity on the primary C. elegans qHTS viability assay (AID 1745855; calls by dose curve). The essentials:
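Viability is taken from GFP fluorescence of PE254-GFP-FLuc C. elegans imaged by laser cytometry over 7 days. Ten L1 worms per well grow at 21 °C on TOP10 E. coli capsules with titrated compound; levamisole marks toxicity.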

Experiment [10] has as its target Catechol O-methyltransferase (Homo sapiens) (UniProt P21964). The experiment can be described thus: Confirmatory Screen for Target Class Profiling of Small Molecule Inhibitors of Methyltransferases (AID 1745852; calls by dose curve; for activity change, negative = inhibition: % is set by controls: 0 for no effect and ±100 for the full control effect). The settings on record: MTase-Glo luminescence, SAH detection, recombinant enzyme; measured here: COMT max response; stronger effect = lower value.
Experiment [11] deals with Guanidinoacetate N-methyltransferase (Homo sapiens) (UniProt Q14353). Described as above. The settings on record: activity change, negative = inhibition: at 57.3 µM (top of the series) unless noted.
Experiment [12] addresses Nicotinamide N-methyltransferase (Homo sapiens) (UniProt P40261). The description is as above. The note with it: MTase-Glo luminescence, SAH detection, recombinant enzyme; measured here: NNMT max response; stronger effect = lower value.
Experiment [13] concerns the target Phenylethanolamine N-methyltransferase (Homo sapiens) (UniProt P11086). The experiment is described as above. The settings on record: MTase-Glo luminescence, SAH detection, recombinant enzyme; measured here: PNMT max response; stronger effect = lower value.
Experiment [14] in a line: Viability counterscreen for antagonist of constitutive androstane receptor (CAR) against the NCATS DSHEA and TCM libraries (AID 1794837).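 Note: compound exposure lasted 24 h before viability reading; 0% is about no effect.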 The essentials:
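HepG2-CYP2B6-hCAR cells, 2,500/well, were exposed 24 hr at 37C to substances together with 48 uM CITCO (final). Viability was read as CellTiter-Fluor fluorescence (Ex/Em 405/540 nm) after 1 hr.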

The nature of experiment [15]: Viability counterscreen for agonist of constitutive androstane receptor (CAR) against the NCATS DSHEA and TCM libraries (AID 1794838).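 Note: HepG2 cells with CYP2B6 reporter and hCAR plus 0.75 µM PK11195 antagonist; 0% is about no effect.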 The essentials: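 HepG2-CYP2B6-hCAR cells (2,500/well) treated 24 h at 37C with compounds plus 0.75 uM PK11195; viability read by CellTiter-Fluor fluorescence, Ex/Em 405/540 nm.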
In general terms: The purpose of a counterscreen is to sort out artefacts and off-target activity.

Experiment [16] has as its target Nuclear receptor subfamily 1 group I member 3 (Homo sapiens) (UniProt Q14994). The experiment can be described thus: Primary qHTS for agonist of constitutive androstane receptor (CAR) against the NCATS DSHEA and TCM libraries (AID 1794839).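 Note: HepG2 cells expressing human CAR with a CYP2B6 reporter plus PK11195 antagonist; 0% is about no effect.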 In a few lines: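 HepG2-CYP2B6-hCAR cells, 2,500/well, attached 5 h, then dosed with 0.75 µM PK11195 (final) for 24 h at 37 °C. Luciferase luminescence read (ONE-Glo); CellTiter-Fluor viability (Ex/Em 405/540 nm) in same wells; CITCO positive control.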

Experiment [17] can be described thus: HepG2 viability counterscreen (readout 2: ATP content) against the NCATS DSHEA and TCM libraries (AID 1794840). Note: 0% is about no effect. The essentials:
(§1)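 HepG2 cells, 1,000/well, attached ~4 h, then exposed ~24 h at 37C to substances. Protease activity read by fluorescence of 25 uM GF-AFC (Ex/Em 380/510 nm) after 30 min; ATP then by CellTiter-Glo luminescence.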

A short description of experiment [18]: HepG2 viability counterscreen (readout 1: protease activity) against the NCATS DSHEA and TCM libraries (AID 1794841).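 Note: cells exposed to compounds for about 24 h before the protease read; 0% is about no effect.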 In a few lines:
as §1

Inconclusive results are not listed. Active and inactive are the calls of the source. Unless noted, calls come from the whole dose curve; as a rule, active = well fitted curve in the direction sought with a large enough effect; inconclusive = small, poorly fitted or top-dose-only effect, or another doubt; inactive = no such curve, though single readings can be large; an effect the other way counts as inactive or inconclusive. Where a SMILES comes first, the peptide text is derived from it. The star is where a group is joined. AFC = O=c1cc(C(F)(F)F)c2ccc(N*)cc2o1

Chain of Nicotinamide N-methyltransferase (Homo sapiens) (P40261 whole entry, looked up): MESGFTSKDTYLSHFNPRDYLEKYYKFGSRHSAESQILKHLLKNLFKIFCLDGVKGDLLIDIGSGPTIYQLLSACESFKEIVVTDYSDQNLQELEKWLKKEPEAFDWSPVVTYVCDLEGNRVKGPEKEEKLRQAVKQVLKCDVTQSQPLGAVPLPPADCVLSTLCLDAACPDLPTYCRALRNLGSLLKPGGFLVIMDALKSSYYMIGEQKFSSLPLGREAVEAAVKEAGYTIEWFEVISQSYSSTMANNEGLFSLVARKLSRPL
Chain of Phenylethanolamine N-methyltransferase (Homo sapiens) (P11086 whole entry, looked up): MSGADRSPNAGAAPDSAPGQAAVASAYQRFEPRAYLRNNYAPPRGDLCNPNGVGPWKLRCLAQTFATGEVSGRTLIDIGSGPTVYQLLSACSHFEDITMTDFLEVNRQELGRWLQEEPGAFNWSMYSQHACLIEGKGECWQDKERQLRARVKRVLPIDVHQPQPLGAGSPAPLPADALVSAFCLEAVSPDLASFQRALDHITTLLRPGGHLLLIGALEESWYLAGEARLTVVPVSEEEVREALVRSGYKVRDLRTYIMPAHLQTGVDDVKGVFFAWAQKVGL
Chain of Phospholipid hydroperoxide glutathione peroxidase GPX4 (Homo sapiens) (P36969 whole entry, looked up): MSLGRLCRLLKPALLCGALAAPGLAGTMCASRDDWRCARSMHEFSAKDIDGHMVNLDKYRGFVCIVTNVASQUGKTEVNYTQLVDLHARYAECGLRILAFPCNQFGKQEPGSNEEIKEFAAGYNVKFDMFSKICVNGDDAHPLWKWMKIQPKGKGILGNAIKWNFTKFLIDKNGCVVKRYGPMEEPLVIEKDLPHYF
Chain of Catechol O-methyltransferase (Homo sapiens) (P21964 whole entry, looked up): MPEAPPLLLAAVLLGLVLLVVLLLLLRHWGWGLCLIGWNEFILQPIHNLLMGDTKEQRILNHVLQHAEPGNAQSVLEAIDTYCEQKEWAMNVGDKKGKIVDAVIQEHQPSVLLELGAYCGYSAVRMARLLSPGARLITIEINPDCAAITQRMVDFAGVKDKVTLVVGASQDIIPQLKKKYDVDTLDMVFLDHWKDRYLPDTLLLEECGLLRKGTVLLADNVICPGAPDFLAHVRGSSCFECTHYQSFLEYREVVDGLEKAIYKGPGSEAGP
Chain of Glutathione peroxidase 1 (Homo sapiens) (P07203 whole entry, looked up): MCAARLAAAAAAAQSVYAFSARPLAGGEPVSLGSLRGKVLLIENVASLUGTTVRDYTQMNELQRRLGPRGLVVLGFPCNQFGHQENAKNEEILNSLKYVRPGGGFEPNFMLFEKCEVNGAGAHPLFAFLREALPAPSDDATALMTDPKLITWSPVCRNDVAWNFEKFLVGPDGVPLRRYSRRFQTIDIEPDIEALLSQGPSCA
Chain of Nuclear receptor subfamily 1 group I member 3 (Homo sapiens) (Q14994 whole entry, looked up): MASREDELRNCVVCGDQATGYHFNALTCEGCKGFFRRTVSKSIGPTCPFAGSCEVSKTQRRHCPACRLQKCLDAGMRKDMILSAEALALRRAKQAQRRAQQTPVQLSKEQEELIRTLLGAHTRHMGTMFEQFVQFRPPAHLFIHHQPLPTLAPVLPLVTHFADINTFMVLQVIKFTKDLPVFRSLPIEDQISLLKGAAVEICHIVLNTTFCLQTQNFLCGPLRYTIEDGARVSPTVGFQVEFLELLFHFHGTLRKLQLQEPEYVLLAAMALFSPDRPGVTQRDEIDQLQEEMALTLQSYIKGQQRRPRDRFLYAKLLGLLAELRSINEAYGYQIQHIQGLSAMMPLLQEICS

In the case of `CCOCc1nc2c(N)nc3ccccc3c2n1CC(C)(C)O`, the Potency result in experiment [1], in experiment [2], in experiment [3], in [4], in experiment [5] and in experiment [6] was “inactive” throughout. Further, the Potency entry in experiment [7] was “inactive”.

Consider `CN(C)CCCCC(=O)Nc1ccc(NC(=S)NC(=O)c2ccc(C(C)(C)C)cc2)cc1`, for which the Potency in [8] is 2.3 µM (active). Further, the Potency entry in experiment [4], in experiment [5], in experiment [6] and in experiment [7] was “inactive” throughout.

For `N#C[C@@H]1CCCN1C(=O)CNC12CC3CC(CC(O)(C3)C1)C2`, the Potency entry in experiment [1], in experiment [2], in experiment [3], in experiment [4], in experiment [5] and in experiment [6] was “inactive” each time. Further, the Potency entry in [7] is “inactive”.

Regarding `COc1cccc2cc3c(c(O[C@@H]4O[C@H](CO[C@@H]5O[C@H](CO)[C@@H](O)[C@H](O)[C@H]5O)[C@@H](O)[C@H](O)[C@H]4O)c12)C(C)OC3=O` (some centres not stated), the Potency entry in experiment [8], in [4], in experiment [6] and in experiment [7] was “inactive” each time. The Potency in [3] was 9.88 µM (active).

In the case of `COC(=O)[C@@]1(c2ccc(C)cc2)C[C@H]1CN1CCC(O)(c2ccccc2)CC1`, the Potency result in [1], in [9], in [2], in experiment [3], in [4] and in [5] was “inactive” each time. Moreover, the Potency result in [6] and in experiment [7] was “inactive” in each case.

With `CC(C)c1cccc2c(-c3ccccc3)cc(-c3ccc(-c4ccc(C(=O)O)cc4)[nH]3)nc12`, the figures for the activity in experiment [10], in experiment [12] and in [13] were -3.32%, -16.3% and -5.01%, respectively. Also, the activity change, negative = inhibition in experiment [11] is -5%. Further, the Potency result in experiment [2], in [3], in experiment [4], in [6] and in [7] was “inactive” throughout.

For `O=C(Nc1ccc(S(=O)(=O)Nc2nccs2)cc1)C(c1ccccc1)c1ccccc1`, the Potency entry in [8], in [4], in experiment [6] and in [7] was “inactive” in each case.

For `CCc1c(C)nc2c(-c3cnn(-c4cc(CO)ccn4)c3)c[nH]n2c1=O`, the Potency entry in experiment [8], in experiment [4] and in experiment [6] was “inactive” each time.

As to `CCOc1ccc(NC(=S)N2CCC(C(O)(c3ccccc3)c3ccccc3)CC2)cc1`, the Potency result in experiment [8], in experiment [4], in experiment [5], in [6] and in experiment [7] was “inactive” throughout.

With `Cc1cc(N2CCN([C@@H]3CN[C@H](C(=O)N4CCSC4)C3)CC2)n(-c2ccccc2)n1`, the Potency result in experiment [1], in experiment [2], in experiment [3], in experiment [4], in [5] and in [6] was “inactive” in each case. Also, the Potency result in experiment [7] was “inactive”.

`NC1(C(=O)NC(CCO)c2ccc(Cl)cc2)CCN(c2ncnc3[nH]ccc23)CC1` (configuration not stated): the Potency in experiment [8] is 1.3 µM (active). Further, the Potency entry in experiment [3], in experiment [4] and in [7] was “inactive” throughout.

For `O=C1CSc2ccccc2N1Cc1cccc(C(F)(F)F)c1`, the activity in experiment [10] was -10.1%; in experiment [12], -46.9%; in [13], -11.4%. In experiment [11], the activity change, negative = inhibition is -5.12%. The Potency result in [2], in experiment [3], in [4], in experiment [5], in experiment [6] and in experiment [7] was “inactive” in each case.

In the case of `C[C@@]12CC[C@@H]3[C@@](CC[C@H]4[C@@]3(C)CCC[C@@]4(C)C(=O)O)(CC1=O)C2`, the outcome in experiment [14], in [15], in experiment [16], in [17] and in experiment [18] was “inactive” throughout. Also, the Potency result in [2], in experiment [3], in experiment [4], in [5], in [6] and in experiment [7] was “inactive” each time.

On to `COc1ccc2cc(C(C)C(=O)Oc3ccc(C(N)=S)cc3)ccc2c1` (configuration not stated), for which the Potency entry in experiment [8], in [4], in experiment [5], in experiment [6] and in [7] was “inactive” each time.

Turning to `c1cc(OCCCN2CCCCC2)ccc1CN1CCCCC1`, the figures for the activity in [10], in experiment [12] and in experiment [13] were -4.16%, -0.228% and -0.509%, respectively. In [11], the activity change, negative = inhibition was -2.14%. Moreover, the Potency entry in experiment [2], in experiment [3], in experiment [4], in [6] and in [7] was “inactive” each time.

In the case of `O=C(COc1cccc2c(=O)[nH]ccc12)c1ccccc1`, the Potency entry in [1], in experiment [2], in experiment [3], in [4], in experiment [5] and in experiment [6] was “inactive” throughout. Besides, in experiment [7], the Potency result is “inactive”.

Take `CC(=O)N[C@@H](Cc1c[nH]c2ccccc12)C(=O)N[C@@H](CCC(=O)O)C(=O)N[C@@H](Cc1cnc[nH]1)C(=O)N[C@@H](CC(=O)O)C(=O)Nc1ccc2c(C(F)(F)F)cc(=O)oc2c1` (Ac-WEHD-{AFC}): the Potency result in [8], in [4], in [5], in experiment [6] and in experiment [7] was “inactive” throughout.

For `NCc1c[nH]c(=S)n1[C@@H]1CCc2c(F)cc(F)cc2C1`, the Potency entry in experiment [8], in [4], in experiment [6] and in [7] was “inactive” throughout.

`Cc1ccc(-c2ccc3c(ccc4sc5c(c43)NC[C@@H](C)NC5=O)n2)cn1`: the Potency in experiment [8] was 16.6 µM (active). Also, the Potency entry in experiment [4], in experiment [5], in [6] and in experiment [7] was “inactive” in each case.

Consider `C=C(C(=O)O)C1CC(O)C2(C)CCCC(=C)C2C1` (configuration not stated), for which the activity is -51% in [10], 4.87% in [12] and 3.46% in experiment [13]. The activity change, negative = inhibition in experiment [11] was determined as 0%. The Potency entry in [2], in experiment [3], in experiment [4], in experiment [5], in experiment [6] and in experiment [7] was “inactive” throughout.

As for `CCNCc1nc2c(N)nc3ccccc3c2n1CC(C)(C)O`, the Potency entry in [1], in experiment [2], in experiment [3], in [4], in experiment [5] and in [6] was “inactive” in each case. The Potency entry in experiment [7] is “inactive”.

In the case of `CC(=O)OC12COC1CC(O)C1(C)C(=O)C(O)C3=C(C)C(OC(=O)C(O)C(NC(=O)OC(C)(C)C)c4ccccc4)CC(O)(C(OC(=O)c4ccccc4)C21)C3(C)C` (configuration not stated), the Potency entry in [8], in experiment [4], in [5], in experiment [6] and in [7] was “inactive” each time.
